The full ranking holds about 33,000 sequences; the median of “e-score” is about -0.038, and the highest 2% start at about 0.33. Many of the other results were omitted from the sample, so the highest values are more common in it than they were.

In this assay the target is T1, GST-Rok-C97-191 (Bacillus subtilis subsp. subtilis str. …, UniProt O34857 97-191).
T1 sequence: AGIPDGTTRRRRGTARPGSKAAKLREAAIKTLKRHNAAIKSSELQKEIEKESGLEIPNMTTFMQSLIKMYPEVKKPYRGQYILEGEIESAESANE
The assay can be described thus: protein binding microarray; Rok is a gene silencer of Bacillus subtilis; high values mean tight binding. As to conditions: protein: recombinant; tags: GST (pTH5325, pDEST15-Magic modified); dsDNA, one strand shown. In short, it runs like this: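 Every oligonucleotide joins a 25-mer constant primer to a 35-mer variable part drawn from a de Bruijn sequence of order 10, so each non-palindromic 8-mer appears at least 32 times and each palindromic 8-mer 16 times. The preference for every 8-mer is reported as a unitless, rank-based enrichment score (E-score). This score spans 0.5 for the most favored 8-mer to −0.5 for the most disfavored.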
For the sequence GTCCCTGA, the binding signal is -0.188 E-score. As for CTAAGATA, the figure is 0.213 E-score; as for GTAATACA, 0.258 E-score; as for AAGGAGCG, -0.2 E-score. Regarding ATATGTAG, the binding signal is 0.386 E-score. ATAAATTA: the binding signal stood at 0.259 E-score. Take GGTACAAA: the binding signal worked out at 0.216 E-score. As for CATACTAA, the figure is 0.0976 E-score; as for AATACTAT, 0.35 E-score; as for GATATGTA, 0.303 E-score. Under AATAGTAG stands 0.475 E-score; under AACTATTG, 0.291 E-score. As for CGTTTCTC, the figure is -0.0794 E-score.

For ATCTACCG, the binding signal was 0.394 E-score.

AGATATTG: the binding signal was 0.186 E-score. Under CCCATTTC stands 0.0795 E-score; under CAAAAGAG, -0.195 E-score. As for TCCGGAGA, the figure is -0.0285 E-score. Under CACAAGAA stands -0.0545 E-score; under ATAGAATC, 0.274 E-score. In the case of ATAATATG, the binding signal is 0.244 E-score. As for ACTACTGC, the figure is 0.113 E-score. Take ACTAATAG: the binding signal was 0.292 E-score. For GTAACTAC, the binding signal stood at 0.417 E-score. Under AAATTACT stands 0.358 E-score; under CGTAACTA, 0.314 E-score. As for CGAGTTTC, the figure is 0.049 E-score. As for GTAAACTA, the figure is 0.364 E-score; as for ATCCTGTA, 0.176 E-score; as for AGAGGTAA, 0.149 E-score. Regarding AACTAGTA, the binding signal stood at 0.47 E-score. As for GAGCTAGC, the binding signal was 0.0567 E-score. ACTTTCAT: the binding signal was 0.0835 E-score. Under GTGACCGA stands 0.048 E-score. For ACGACTTA, the binding signal was 0.051 E-score. Under AGATACCG stands 0.171 E-score.

For the sequence ACTACATC, the binding signal is 0.334 E-score.

GTAGTACA: the binding signal is 0.272 E-score. Under TCGATCAA stands 0.27 E-score. Under AGACAGTA stands 0.0933 E-score; under ACAAGGGC, -0.198 E-score; under CTAATTAG, 0.362 E-score.

Turning to CATCTATA, the binding signal stood at 0.201 E-score. Under CGCAAATA stands 0.178 E-score; under GGATTCTA, 0.293 E-score. Turning to CTAGTTTA, the binding signal is 0.378 E-score. Turning to AAAATATT, the binding signal is 0.327 E-score. As for CTATAATC, the figure is 0.222 E-score; as for GTACTGCA, 0.119 E-score; as for TTAAAAAA, -0.0566 E-score. On to AAAACTAC, for which the binding signal came to 0.433 E-score.

For CATCGGAC, the binding signal turned out to be 0.0521 E-score. Under AGGCCAAT stands -0.176 E-score; under ATATTTAC, 0.375 E-score; under GGTAATCA, -0.186 E-score. As for GATAGACA, the figure is 0.058 E-score; as for AGTGGTAC, 0.202 E-score; as for AAAAGGGC, -0.186 E-score. Under AAGGCGCT stands -0.115 E-score. For the sequence CATACAAA, the binding signal is 0.219 E-score. As to CAAACTAC, the binding signal came out at 0.446 E-score. As for CATCTAAA, the figure is 0.111 E-score. AAACTACG: the binding signal was 0.387 E-score. As for GTATATAC, the figure is 0.43 E-score; as for AAGTTTAA, -0.0234 E-score; as for CGCTAATA, 0.286 E-score. As for CCTAGTTA, the figure is 0.168 E-score. Under GCTATCCA stands 0.0235 E-score. Take AAATCTAG: the binding signal was found to be 0.352 E-score. As for GTTATACA, the figure is 0.253 E-score; as for CAATTGTA, 0.251 E-score; as for TGCTACCA, 0.099 E-score.

For the sequence GCATGCTA, the binding signal came out at 0.0693 E-score.

Consider AGGTTGCG, for which the binding signal is -0.0431 E-score. As for GGATAGAA, the figure is 0.195 E-score. Turning to AAATACCA, the binding signal turned out to be 0.286 E-score. Under CATATGTC stands 0.00539 E-score; under ATTGGTAC, 0.278 E-score; under GAAACTAA, 0.313 E-score. Under GGGTAAAA stands 0.206 E-score; under AATAATAT, 0.321 E-score; under ACTAGATG, 0.317 E-score. As for AATATGTG, the figure is 0.199 E-score; as for ACCCTTAT, 0.126 E-score; as for AGACCACG, -0.138 E-score. With GAAAACCA, the binding signal worked out at -0.143 E-score. AGTTGAAC: the binding signal was determined as -0.0218 E-score. Under TCTACTCA stands 0.188 E-score. As to CATTAGTA, the binding signal is 0.26 E-score. As to AATGACAT, the binding signal is 0.115 E-score. Take CGACCGGA: the binding signal amounted to -0.00838 E-score. As for AGAAGCGA, the figure is -0.104 E-score; as for AAAAGTAC, 0.279 E-score; as for ACTAAACC, -0.0801 E-score. As for AAATAGCT, the figure is 0.336 E-score; as for GATATCCA, 0.0457 E-score; as for ACGACCTA, 0.00188 E-score.

As to TATCAATA, the binding signal is 0.331 E-score. Regarding AGATAGAC, the binding signal stood at 0.0495 E-score.

Regarding GAACTAGA, the binding signal is 0.335 E-score. ATAGTTAG: the binding signal was determined as 0.35 E-score. For AAATTATC, the binding signal worked out at 0.364 E-score. As for GTTAGCGA, the figure is 0.0595 E-score; as for TAGATATA, 0.359 E-score; as for AATTTTTA, 0.167 E-score. Under GTACCAGA stands 0.0231 E-score.

In the case of ACCTAGAA, the binding signal stood at 0.142 E-score. On to AGCCATTG, for which the binding signal was -0.0954 E-score. As for AGTAAATA, the figure is 0.425 E-score; as for ATCGAGGC, -0.159 E-score; as for ACTATAGA, 0.241 E-score. Consider TAGTACTA, for which the binding signal was determined as 0.402 E-score. Under CATAATGA stands 0.175 E-score.

Regarding TTCTACAA, the binding signal came to 0.362 E-score. As for AACTACGC, the figure is 0.126 E-score; as for CCCACTAG, 0.0169 E-score.

In the case of CGATACAC, the binding signal was 0.155 E-score. Consider CTGACATC, for which the binding signal turned out to be -0.162 E-score. For the sequence GCCTACTA, the binding signal was 0.229 E-score. On to CCTCTTAA, for which the binding signal is -0.103 E-score. Regarding AGGGTCGC, the binding signal was -0.122 E-score. As to ATTACCAC, the binding signal amounted to 0.181 E-score.

With AGTAAAAC, the binding signal is 0.246 E-score.

For the sequence ATAATATA, the binding signal came to 0.435 E-score. Take CGAAACTA: the binding signal was determined as 0.425 E-score.

Turning to GTGTATTA, the binding signal stood at 0.11 E-score. Under AGACTACT stands 0.198 E-score; under CAATATTA, 0.204 E-score; under AAACTAGA, 0.354 E-score. CTATCTAA: the binding signal amounted to 0.282 E-score.

Consider TAAGTGCA, for which the binding signal is 0.0583 E-score. Under AGTAAAAA stands 0.341 E-score; under AGTAGATC, 0.323 E-score. AATTAGTG: the binding signal stood at 0.28 E-score.

As for CAACTACG, the binding signal was determined as 0.113 E-score. Regarding AGCGGCAC, the binding signal is -0.177 E-score. Under ACCATTGG stands -0.182 E-score; under AGAAATTA, 0.344 E-score.

Take GAGCTCGA: the binding signal came out at 0.0407 E-score. Under AGTAGTAG stands 0.385 E-score; under AAATCTAA, 0.202 E-score.

Consider CTAGTACC, for which the binding signal was 0.244 E-score.

GAAATTGC: the binding signal was determined as 0.239 E-score.

For the sequence AATATCTC, the binding signal is 0.28 E-score. Take ATAGGGAC: the binding signal came out at -0.176 E-score.

Consider CCATAGCA, for which the binding signal was found to be -0.0019 E-score. Under AGTAACTA stands 0.436 E-score; under AGTACTAG, 0.334 E-score; under GTTGGCTA, 0.0528 E-score. Regarding AACTAGCT, the binding signal stood at 0.342 E-score.

Turning to GTTAGTTA, the binding signal turned out to be 0.325 E-score. In the case of CGTAACTC, the binding signal was determined as 0.0679 E-score. Under ACTAAAAC stands 0.26 E-score; under CTTTTTGC, -0.0956 E-score; under GACCCAAC, -0.142 E-score. As for CGACCAGC, the figure is -0.129 E-score. For the sequence ACGGTTAT, the binding signal is 0.165 E-score.

AATGATGC: the binding signal came to 0.103 E-score. As for ACGGGACT, the binding signal stood at 0.158 E-score. As for AATAGTCG, the figure is -0.0896 E-score. Regarding ATAGTAGC, the binding signal was 0.378 E-score.

Regarding AGATTCGA, the binding signal was 0.104 E-score.

Consider ACGGTAGT, for which the binding signal is 0.408 E-score. As for CGTAGAAG, the figure is 0.0648 E-score; as for GTTTTATA, 0.122 E-score; as for AGCTAATA, 0.366 E-score.

In the case of ATACTTAA, the binding signal amounted to 0.00261 E-score. On to CCCATATC, for which the binding signal was -0.0677 E-score. As for GTACCTAA, the figure is 0.155 E-score.

For ATATAAAA, the binding signal is 0.338 E-score. On to AAATACGG, for which the binding signal came out at 0.213 E-score. For CCTGTCCC, the binding signal came to 0.0167 E-score. Under TGGCAAAA stands 0.122 E-score; under CTAGATCA, 0.199 E-score; under CCACTTAG, -0.0775 E-score. As for AGTAATAG, the figure is 0.355 E-score; as for CATAATAC, 0.191 E-score. For ATATTGTA, the binding signal is 0.363 E-score. Turning to GAGCTACA, the binding signal amounted to 0.151 E-score. Take CACGATCA: the binding signal was -0.0988 E-score. Under AGCCGTTC stands -0.05 E-score. As for AATATAGA, the figure is 0.309 E-score. As for AGATAGAA, the figure is 0.308 E-score; as for AGTAATAT, 0.386 E-score; as for AAGTGACT, -0.0548 E-score. Consider ATCCAGCG, for which the binding signal worked out at -0.106 E-score. As for CTTAGTTA, the figure is 0.189 E-score. As for AGCAATTA, the figure is 0.303 E-score; as for CGAAAATA, 0.204 E-score. As for CCGTTTAA, the figure is -0.0736 E-score.

CACTAAAA: the binding signal worked out at 0.299 E-score. As for CAATTTAG, the binding signal was 0.232 E-score. Consider AAAGTACC, for which the binding signal was determined as 0.291 E-score. Under AACTGCCC stands -0.0946 E-score; under CTGGAACC, -0.0259 E-score; under CTACCACA, 0.343 E-score. Under AATGTAGC stands 0.144 E-score; under CTATTTAC, 0.349 E-score. As for CTGAACGC, the figure is -0.149 E-score. In the case of CAATGACG, the binding signal is -0.168 E-score. As for AGATATCA, the figure is 0.0773 E-score. As for CCTATAAG, the figure is 0.0895 E-score; as for ATGTACAG, 0.317 E-score. As for CTAAGACC, the figure is -0.137 E-score; as for AGGTCCCG, -0.133 E-score; as for AGTAAATC, 0.215 E-score. On to TAGTAGGA, for which the binding signal is 0.252 E-score. For AGAAACTC, the binding signal is 0.0994 E-score. Consider CTATATCA, for which the binding signal was 0.185 E-score. Under CTGCTCCA stands -0.00585 E-score. As to GGTAGGAA, the binding signal was found to be 0.247 E-score.

With ATATAAAT, the binding signal is 0.419 E-score. As for ACATATAG, the figure is 0.206 E-score. For the sequence GCATCAAC, the binding signal is 0.0173 E-score. As for AGTACTCA, the figure is -0.0984 E-score; as for ATAAAATA, 0.396 E-score; as for CCTTACCA, -0.0792 E-score. In the case of TGGCTGAA, the binding signal stood at 0.00639 E-score. TAAGTCAA: the binding signal is -0.0154 E-score.

The values are drawn from paper PMC6212790, “How bacterial xenogeneic silencer rok distinguishes foreign from self DNA in its resident genome”.
